Tau fibril FP = inhibitors of human tau fibril formation; P10636; K18 P301L tau heparin fibrillization, Alexa594 FP, 6 h; Potency, µM (series often up to 57.7 µM), hits mostly inhibitors; 280,000 tested, 0.39% active; AID 1468; note: nearly all actives have a fitted effect of over 55% in size
Target sequence (P10636 561-689 P618L limits assumed): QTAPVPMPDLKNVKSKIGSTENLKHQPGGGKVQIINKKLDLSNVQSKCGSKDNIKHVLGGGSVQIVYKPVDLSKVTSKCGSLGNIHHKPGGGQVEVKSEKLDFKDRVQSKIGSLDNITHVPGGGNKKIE
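Read-out: fluorescence polarization of Alexa 594-labeled tau (0.24 uM), 555 nm excitation, 632 nm emission. Mixtures held 15 uM unlabeled K18 P301L, compound and 20 uM heparin, pH 7 acetate buffer, incubated 6 hr at 37 C.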
Tau fibril ThT = blocks human tau fibril formation measured by thioflavin T | P10636 | recombinant tau K18 P301L, heparin-induced fibrillization, ThT fluorescence | Potency, µM (doses to about 57.4 µM), actives largely listed as inhibitors | 270,000 tested, 2.1% active | AID 1460; note: nearly all actives have a fitted effect of over 55% in size
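K18 P301L tau (15 uM + 0.24 uM Alexa 594-tagged), heparin 20 uM, NaOAc pH 7, 6 h 37 C; ThT 30 uM, 1 h RT, ex 450/em 510 nm.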
TR SRC2 fluor cs = counter-screen for TRb-SRC2 inhibitors: fluorescence interference; Potency, µM (top dose mostly 106 µM); TRb/SRC2 Texas Red total fluorescence interference; 280,000 tested, 0.29% active; AID 1479; active = well fitted curve in either direction with a large enough effect; inconclusive = small, poorly fitted or top-dose-only effect
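Flags fluorescent or light-absorbing compounds by total fluorescence, S + 2P, at 555 nm excitation and 632 nm emission. Mixture: 20 nM Texas Red SRC2 peptide, 0.6 uM human TRb LBD, 1 uM T3, 5% DMSO; compound exposure 5 h at ambient temperature.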
TRb-SRC2 inh = TRbeta-SRC2 interaction inhibition | Potency, µM (doses to about 106 µM), most hits filed as inhibitors | 280,000 tested, 0.065% active | P10828 | TRbeta-SRC2 peptide binding, fluorescence polarization; receptor liganded with 1 µM T3; note: nearly all actives have a fitted effect of over 50% in size
Target sequence (P10828 whole entry, looked up): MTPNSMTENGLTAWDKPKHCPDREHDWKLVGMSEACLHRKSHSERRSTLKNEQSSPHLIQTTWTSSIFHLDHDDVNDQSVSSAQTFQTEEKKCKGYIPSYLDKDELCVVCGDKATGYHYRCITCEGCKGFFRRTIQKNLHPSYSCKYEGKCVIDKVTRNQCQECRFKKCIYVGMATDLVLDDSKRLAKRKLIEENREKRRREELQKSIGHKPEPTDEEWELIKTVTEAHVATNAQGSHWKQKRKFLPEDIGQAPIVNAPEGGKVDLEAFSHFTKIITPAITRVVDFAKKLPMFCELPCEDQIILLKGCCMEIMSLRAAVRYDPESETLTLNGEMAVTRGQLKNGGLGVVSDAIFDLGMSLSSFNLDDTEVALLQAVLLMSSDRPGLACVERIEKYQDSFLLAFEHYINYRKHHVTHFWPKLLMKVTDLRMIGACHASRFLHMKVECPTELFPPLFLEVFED
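Decrease in fluorescence polarization of 20 nM Texas Red SRC2 coactivator peptide flagged inhibition of its binding to 0.6 uM TRb LBD; 1 uM T3 included, incubation 5 hr, ex 555/em 632 nm.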
Tau fluor cs = counter-screen for tau fibril formation inhibitors; tau K18 P301L (four-repeat tau fragment) Alexa594 fluorescence, heparin fibrillization; 280,000 tested, 0.93% active; Potency, µM (series often up to 57.7 µM); note: nearly all actives have a fitted effect of over 55% in size
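Human K18 P301L tau (15 uM unlabeled plus 0.24 uM Alexa 594-labeled, final) in 100 mM sodium acetate pH 7 was mixed with compound and 20 uM heparin and incubated 6 hr at 37 C.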
A number is an active result; 0 = inactive; ? = inconclusive; - = no result shown; [ ] = remark or other dose. Compounds with a hit are over-represented: about 3% of the library has one in this group of screens. Unless noted, calls come from the whole dose curve; as a rule, active = well fitted curve in the direction sought with a large enough effect; inconclusive = small, poorly fitted or top-dose-only effect, or another doubt; inactive = no such curve, though single readings can be large; an effect the other way counts as inactive or inconclusive.

SMILES	Tau fibril FP	Tau fibril ThT	TR SRC2 fluor cs	TRb-SRC2 inh	Tau fluor cs
C=N[C@H](C(=O)N[C@@H]1C(=O)N2[C@@H]1SC(C)(C)[C@@H]2C(=O)O)c1ccccc1	-	-	0	0	-
N#Cc1c(N2CCN(c3ccc(F)cc3)CC2)nc(N)c2c(N)nc3c(c12)CC(=O)N3C1CC1	0	0	0	0	0
COc1cc(CNc2ccc(N3CCCC3)cc2)cc(Cl)c1OC	?	3.98µM	0	0	?
Cc1ccc(-n2ncc(C(=O)NCc3ccc4c(c3)OCO4)c2C2CCN(C(=O)OC(C)(C)C)CC2)c(C)c1	0	0	0	0	0
S=C(Nc1ccc(Oc2ccccc2)cc1)NC1CCCCCC1	0	0	0	0	?
O=C(COc1ccccc1F)Nc1ccc2nc(SCC(=O)N3CCc4ccccc43)sc2c1	?	?	0	0	0
COC(=O)C(C(C)=O)C(NC(=O)OC(C)(C)C)c1ccccc1 (stereo unspecified)	0	0	0	0	0
O=C1Nc2ccc(Br)cc2C12NNc1ccccc1O2 (stereo unspecified)	0	8.9µM	0	0	7.1µM[quencher]
Cc1ccc2c(c1)c(=O)c1c3n2CCN(C(=O)CCl)C3CC1 (stereo unspecified)	?	14µM	0	0	?
COc1ccc(OC)c(NC(=O)c2cc(=O)c3c(C)cc(C)cc3o2)c1	0	?	?	0	0
S=C(c1ccc(-c2ccc(Br)cc2)o1)N1CCOCC1	0	-	0	0	0
CCCc1ccc(-c2ccc(C(=O)Oc3ccc(Br)cc3)cc2)nc1	0	0	0.035µM[quencher]	0	0
COc1ccc(N2CC(NC(=O)/C=C\c3ccc(OC)c(OC)c3)CC2=O)cc1 (stereo unspecified)	?	0	0	0	0
COc1ccc(-c2cc(C(F)(F)F)nc(-n3nc(C(F)(F)F)cc3C)n2)cc1	?	0	0	0	0
COc1ccc(-c2[nH]c(-c3ccccc3)nc2SCC(=O)Nc2ccc3c(c2)OCO3)cc1	0	?	0	0	12.6µM[quencher]
Cc1ccc(S(=O)(=O)Nc2nc(C)c(NC(=O)OCCCl)s2)cc1	0	0	0	0	0
Cc1ccn2c(Nc3ccc4c(c3)OCCO4)c(-c3ccc(Cl)s3)nc2c1	?	?	0	0	7.1µM[quencher]
O=C(NCc1ccc(F)cc1)c1ccc2c(O)c(S(=O)(=O)c3ccccc3)c(=O)[nH]c2c1	0	0	0	0	0
S=C(c1ccc(-c2ccc(Cl)c(Cl)c2)o1)N1CCOCC1	0	10µM	0	0	0
COC(=O)N/N=C/c1cn(Cc2ccccc2F)c2ccccc12	?	0	0	0	?
CC12CC3OS(=O)OC3CC3C4C(C(OCc5ccccc5)C31)C42 (stereo unspecified)	0[11.6 µM]	?	0[11.2 µM]	0[11.2 µM]	0[11.6 µM]
COCCNc1nc(C)nc2c1nc(-c1ccccc1)n2CCCN1CCCCC1C (stereo unspecified)	0	0	0	0	0
CCOc1c(Cl)cc(Cl)cc1CNCCSc1nnnn1C	0	0	8.9µM[quencher]	0	0
C=C1c2ccccc2O[C@H](C(=O)OCC)[C@@H]1CCC(C)C (tested in a mixture with another compound)	0	?	0	0	0
c1cc(CNc2ccc(N3CCOCC3)cc2)ccn1	?	22.4µM	0	0	?
SMILES	Tau fibril FP	Tau fibril ThT	TR SRC2 fluor cs	TRb-SRC2 inh	Tau fluor cs
CCOC(=O)CC(CC(C)=O)C(=O)OCC (stereo unspecified)	0	0	0	0	0
COc1ccccc1NC(=O)C(=O)NCC(c1cccnc1)N1CCc2ccccc2C1 (stereo unspecified)	0	?	0	0	0
COc1ccc2nc(N3CCCCC3)c(/C=C3\SC(=S)NC3=O)cc2c1	0	14µM	0	0	?
Nc1cc2nn(-c3ccccc3)nc2cc1Cl	?	3.5µM	0	0	?
Cc1ccc(N=C2NC(=O)CS2)cc1	0	0	0	0	0
Nc1ccc(O)c(-c2nc3ccccc3s2)c1	?	10µM	?	0	?
O=C(N/N=C/C=C/c1cccc([N+](=O)[O-])c1)C(O)c1ccccc1 (stereo unspecified)	0	0	0	0	0
CCCC(=Nc1ccc(N)cc1)C1=C(O)C(C(=O)OC)C(C)(C)CC1=O (stereo unspecified)	14µM	7.9µM	45µM[fluorescent]	35µM	7.1µM[quencher]
CCN1CCc2nc3sc(C(=O)c4ccc(F)cc4)c(N)c3cc2C1	0	?	0	0	0
CCOc1ccc(-c2n[nH]c(C)c2Oc2ccc(OC)cc2)c(O)c1	?	0	0	0	14µM[quencher]
CCCCC1=CC2=C(c3ccco3)C(=O)C(C)(OC(=O)c3ccc(OC)cc3)C(=O)C2=CN1CCOC (stereo unspecified)	0[11.6 µM]	?	0[11.2 µM]	0[11.2 µM]	0[11.6 µM]
CN1CCN(NS(=O)(=O)c2cccs2)CC1	?	13µM	0	0	0
CN1C(=O)/C(=C/C=C2/CCCN2C)N(C)C1=S	?	20µM	0	0	0
CCc1ccc(CN(C(=O)Nc2cccc(Cl)c2)c2ccccn2)cc1	?	0	355µM[quencher]	0	?
COc1ccc(N2C(=O)[C@@H]3[C@H](C2=O)[C@H]2c4ccccc4C=CN2[C@@H]3C(=O)Nc2ccccc2)cc1	0	?	0	0	?
COC(=O)CCC(=O)OC1(C)C(=O)C2=COC(c3ccc(OC)cc3)=CC2=C(Br)C1=O (stereo unspecified)	?	12.6µM	0	0	0
COc1ccc2c(c1)Cc1sc(NC(=O)c3cccc(Br)c3)nc1-2	0	4µM	0	0	?
CCOc1ccc(CNc2ccc(N3CCCC3)cc2)cc1	?	7.08µM	0	0	?
CO[C@H]1COC(=O)[C@H](C)COC(=O)[C@@H](OCc2ccccc2)/C=C\[C@@H]1C	0[11.6 µM]	0[11.5 µM]	0[11.2 µM]	0[11.2 µM]	0[11.6 µM]
COC(=O)c1cccc(C)c1S(=O)(=O)NC(=O)Nc1nc(OCC(F)(F)F)nc(N(C)C)n1	-	-	0	0	-
CCOc1ccc(CNC(=O)C2Cc3cc(S(=O)(=O)N4CCCCCC4)ccc3N2C(C)=O)cc1 (stereo unspecified)	0	0	0	0	0
Cc1ccccc1CSCc1nc2ccccc2[nH]1	0	0	1.12µM[quencher]	0	0
CC1(C)Cc2ccccc2C2=NNC(=O)C2=N1	?	16µM	0	0	0
CC(C)(C)C(=O)[C@@H]1[C@@H]2C(=O)N(c3ccc4c(c3)OCCO4)C(=O)[C@@H]2C2c3ccccc3C=CN21 (stereo partly specified)	?	28µM	0	0	?
CCC(C)Nc1nc(N)c([N+](=O)[O-])c(Nc2ccccc2OC)n1 (stereo unspecified)	?	?	0	0	?
